The panel holds about 83,000 compounds, 20% with a hit somewhere; the sample as a whole holds those more often.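 48-hour exposure, single concentration, 96-well plates; percent growth endpoint where 0 means no net growth. Active: below 10.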 The source made the active and inactive calls.
How the values were obtained:
Assay in all cases: NCI-60 one-dose screen, 48 h (100 = growth as untreated, 0 = no growth, -100 = all killed)
Settings in all cases: 10 µM unless noted
T-47D breast = system: T-47D breast
BT-549 breast = system: BT-549 breast
MDA-MB-435 melanoma = system: MDA-MB-435 melanoma
SW-620 colon = system: SW-620 colon
MCF7 breast = system: MCF7 breast
HCT-116 colon = system: HCT-116 colon
HCC-2998 colon = system: HCC-2998 colon
KM12 colon = system: KM12 colon
MDA-MB-468 breast = system: MDA-MB-468 breast

Measured: growth

Clc1ccc(-c2nc3ccc(-c4nnc(SCc5ccccc5)o4)cc3[nH]2)cc1
active: T-47D breast 7.8% | MCF7 breast 8.62% | HCT-116 colon 2.75%
inactive: BT-549 breast 58.7% | MDA-MB-435 melanoma 62.6% | SW-620 colon 12.9% | HCC-2998 colon 39.4% | KM12 colon 35.5% | MDA-MB-468 breast 11%

O=c1c(-c2nc(-c3ccccc3)c(-c3ccccc3)[nH]2)coc2ccc(F)cc12
inactive: T-47D breast 22.1% | BT-549 breast 70.8% | MDA-MB-435 melanoma 65.4% | SW-620 colon 51% | MCF7 breast 25.9% | HCT-116 colon 39.4% | HCC-2998 colon 77.2% | KM12 colon 23.4% | MDA-MB-468 breast 16%

N#Cc1c(NC(=O)N2CCOCC2)n(-c2ccc(OC(F)(F)F)cc2)c2cc(F)ccc12
inactive: T-47D breast 77.4% | BT-549 breast 139% | MDA-MB-435 melanoma 92.4% | SW-620 colon 110% | MCF7 breast 89% | HCT-116 colon 80.5% | HCC-2998 colon 110% | KM12 colon 92.5% | MDA-MB-468 breast 89.1%

FC(F)(F)c1cc2c(Cl)ncnc2n1CCN1CCOCC1
inactive: T-47D breast 96.2% | BT-549 breast 60.6% | MDA-MB-435 melanoma 86.4% | SW-620 colon 59.9% | MCF7 breast 89% | HCT-116 colon 31.7% | KM12 colon 96.4% | MDA-MB-468 breast 40.1%
active: HCC-2998 colon -26.6%

O=C1/C(=C/C=C/c2ccco2)SC(=S)N1CC(=S)C1C=CS(=O)(=O)C1 (configuration not stated)
inactive: T-47D breast 80.2% | BT-549 breast 88.1% | MDA-MB-435 melanoma 96.7% | SW-620 colon 76.9% | MCF7 breast 27.9% | HCT-116 colon 83.4% | HCC-2998 colon 103% | KM12 colon 89.4%
active: MDA-MB-468 breast -16.5%

O=C1c2cccc3c(N4CCN(Cc5ccccc5)CC4)ccc(c23)C(=O)N1c1cccc(-c2nn(-c3ccccc3)cc2-c2nc3ccccc3s2)c1
inactive: T-47D breast 97.6% | BT-549 breast 114% | MDA-MB-435 melanoma 108% | SW-620 colon 101% | MCF7 breast 88.6% | HCT-116 colon 100% | HCC-2998 colon 127% | KM12 colon 108% | MDA-MB-468 breast 95.7%

CCCCN1C(=O)/C(=C\C(=O)c2cc3ccccc3oc2=O)c2ccccc21
inactive: T-47D breast 23.6% | BT-549 breast 48% | MDA-MB-435 melanoma 84.2% | MCF7 breast 41% | HCT-116 colon 51.3% | HCC-2998 colon 93.9% | KM12 colon 85% | MDA-MB-468 breast 18.1%
active: SW-620 colon -47.6%

Nc1nnc(-c2cncc(Br)c2)c(-c2c[nH]c3ccc(Br)cc23)n1
inactive: T-47D breast 26.1% | BT-549 breast 47.4% | SW-620 colon 28.1% | MCF7 breast 50.4% | HCT-116 colon 22.9% | HCC-2998 colon 74.7% | KM12 colon 41.4%
active: MDA-MB-435 melanoma -14.4% | MDA-MB-468 breast -4.92%

Cc1nn(-c2ccccc2)c2nc(C)n(CC(=O)N/N=C/c3cccc([N+](=O)[O-])c3)c(=O)c12
inactive: T-47D breast 77.6% | BT-549 breast 82.8% | MDA-MB-435 melanoma 101% | SW-620 colon 101% | MCF7 breast 85.5% | HCT-116 colon 87.6% | HCC-2998 colon 116% | KM12 colon 101% | MDA-MB-468 breast 93.3%

c1n[nH]cc1-c1nc2ccc3[nH]ncc3c2c2c1CC1(CCOCC1)CC2
inactive: T-47D breast 13.5% | BT-549 breast 10.9% | MDA-MB-435 melanoma 29.3% | SW-620 colon 17.9% | MCF7 breast 31.8% | HCT-116 colon 11.1% | HCC-2998 colon 41.1% | KM12 colon 47.3%
active: MDA-MB-468 breast 5.4%

Cc1ccc(C(=O)Nc2cccc(C(=O)NC(=S)Nc3ccc(S(N)(=O)=O)cc3)c2)cc1
inactive: T-47D breast 47.6% | BT-549 breast 51.4% | MDA-MB-435 melanoma 72.5% | SW-620 colon 116% | MCF7 breast 57.2% | HCT-116 colon 71.6% | HCC-2998 colon 95.8% | KM12 colon 76.9% | MDA-MB-468 breast 58.7%

O=C(O)CC1S/C(=N/N=C/c2nc3ccccc3s2)NC1=O (configuration not stated)
inactive: T-47D breast 85.4% | BT-549 breast 98.2% | MDA-MB-435 melanoma 102% | SW-620 colon 104% | MCF7 breast 60.9% | HCT-116 colon 71.1% | HCC-2998 colon 106% | KM12 colon 90.6% | MDA-MB-468 breast 104%

CCOc1ccc2[nH]c(=O)c(C(c3nnnn3CC3CCCO3)N3CCN(Cc4ccccc4)CC3)cc2c1 (configuration not stated)
inactive: T-47D breast 106% | BT-549 breast 81.7% | MDA-MB-435 melanoma 99.3% | SW-620 colon 98.8% | MCF7 breast 92.4% | HCT-116 colon 78% | HCC-2998 colon 122% | KM12 colon 101% | MDA-MB-468 breast 72.4%

O=C(c1ccc(Cl)cc1)C1[C@H](c2ccccc2Cl)[C@@H](c2ccccc2)NC12C(=O)Nc1ccccc12 (some centres not stated)
active: T-47D breast -6.74% | BT-549 breast -77.4% | MDA-MB-435 melanoma -82.8% | SW-620 colon -5.33% | MCF7 breast -19% | HCT-116 colon -91.3% | HCC-2998 colon -46.2% | KM12 colon -23.4% | MDA-MB-468 breast -44.8%

COc1ccccc1NC(=O)N/N=C/c1c[nH]c2ccccc12
active: MDA-MB-435 melanoma -22.8% | MCF7 breast 6.55% | HCC-2998 colon 6.44% | KM12 colon 3.61% | MDA-MB-468 breast -6.01%
inactive: T-47D breast 36.2% | BT-549 breast 15.5% | SW-620 colon 35.9% | HCT-116 colon 10.4%

Cc1[nH]nc2ccc3nc(-c4cn[nH]c4C(F)(F)F)c4c(c3c12)CCCC4
inactive: MDA-MB-435 melanoma 21.6%
active: T-47D breast 3.05% | BT-549 breast -82.4% | SW-620 colon -31.1% | MCF7 breast 5.54% | HCT-116 colon -49% | HCC-2998 colon -16.6% | KM12 colon 9.09% | MDA-MB-468 breast -45.6%

COc1ccc(C(=O)/C=C/c2ccc3c(c2)OCCO3)cc1S(N)(=O)=O
inactive: T-47D breast 53% | BT-549 breast 65.4% | MDA-MB-435 melanoma 87.8% | SW-620 colon 32.3% | MCF7 breast 23.2% | HCT-116 colon 42.9% | HCC-2998 colon 99.1% | KM12 colon 85.8% | MDA-MB-468 breast 80.7%

CN1C(=O)C(O)(CC(=O)c2cc3ccccc3oc2=O)c2ccccc21 (configuration not stated)
inactive: T-47D breast 103% | BT-549 breast 105% | MDA-MB-435 melanoma 110% | SW-620 colon 101% | MCF7 breast 67.1% | HCT-116 colon 92.7% | HCC-2998 colon 109% | KM12 colon 96.9% | MDA-MB-468 breast 82.6%

CN1C(=O)/C(=C\C(=O)c2cc3ccccc3oc2=O)c2ccccc21
inactive: T-47D breast 67.4% | BT-549 breast 27.8% | MDA-MB-435 melanoma 85.4% | SW-620 colon 27.1% | MCF7 breast 46.5% | HCT-116 colon 52.6% | HCC-2998 colon 74.2% | KM12 colon 85.1% | MDA-MB-468 breast 28.8%

COC(=O)c1c(C(=O)OC)c2ccc3c4ccccc4ccc3n2c1C(=O)OC
inactive: T-47D breast 93.7% | BT-549 breast 113% | MDA-MB-435 melanoma 98.7% | SW-620 colon 111% | MCF7 breast 85.4% | HCT-116 colon 97.7% | HCC-2998 colon 107% | KM12 colon 103% | MDA-MB-468 breast 89.6%

COc1cc(CNC(=O)[C@]23CCC(C)(C)CC2C2=CCC4[C@@]5(C)CCC(OC(C)=O)C(C)(C)C5CC[C@@]4(C)[C@]2(C)CC3)ccc1OCc1cn(-c2ccc(Cl)cc2Cl)nn1 (some centres not stated)
inactive: T-47D breast 85.1% | BT-549 breast 118% | MDA-MB-435 melanoma 105% | SW-620 colon 106% | MCF7 breast 86.5% | HCT-116 colon 98.2% | HCC-2998 colon 122% | KM12 colon 101% | MDA-MB-468 breast 112%

O=C(c1ccc(Cl)cc1)C1[C@H](c2ccccc2Cl)[C@@H](c2ccccc2)NC12C(=O)Nc1ccc(Br)cc12 (some centres not stated)
active: T-47D breast -83.4% | BT-549 breast -95.1% | MDA-MB-435 melanoma -93.4% | SW-620 colon -84.1% | MCF7 breast -48.7% | HCT-116 colon -98.9% | HCC-2998 colon -94.2% | KM12 colon -51.8% | MDA-MB-468 breast -83.2%

COc1ccc(N=Nc2c(N)nn3c(-c4ccc(F)cc4)ccnc23)cc1
inactive: T-47D breast 61.1% | BT-549 breast 96.4% | MDA-MB-435 melanoma 56.2% | SW-620 colon 44.5% | MCF7 breast 55.4% | HCT-116 colon 71.4% | HCC-2998 colon 108% | KM12 colon 86.2% | MDA-MB-468 breast 44.2%

O=c1ccc(Cn2c(C(F)(F)F)cc3c(Cl)ncnc32)c[nH]1
active: BT-549 breast 4.61%
inactive: T-47D breast 75.7% | MDA-MB-435 melanoma 25.5% | SW-620 colon 32.5% | MCF7 breast 82.4% | HCT-116 colon 19.5% | HCC-2998 colon 40.4% | KM12 colon 105% | MDA-MB-468 breast 37.2%

Cc1ccc(NC(=O)N/N=C/c2c[nH]c3ccccc23)c(C)c1
active: MDA-MB-435 melanoma -14.3% | MCF7 breast 7.55% | HCT-116 colon -15.3% | HCC-2998 colon -11.2% | KM12 colon -25.5% | MDA-MB-468 breast 3.12%
inactive: T-47D breast 46.7% | BT-549 breast 17.2% | SW-620 colon 24.8%

O=C(NNC(=S)NC(=O)c1ccccc1)c1ccc(OCc2nc3ccc(Cl)cc3[nH]2)cc1
active: BT-549 breast -51.8% | MDA-MB-435 melanoma -51.2% | MCF7 breast 3.67% | HCT-116 colon -34.6% | HCC-2998 colon -80.3% | KM12 colon -3.11% | MDA-MB-468 breast -41%
inactive: T-47D breast 10.2% | SW-620 colon 19.8%

Clc1ccc(-c2nc3c4c(-c5ccccc5)c(-c5ccccc5)n(Cc5ccccc5)c4ncn3n2)cc1
active: T-47D breast 7.51% | BT-549 breast -28.4% | MDA-MB-435 melanoma 5.5% | MCF7 breast -2.7% | HCT-116 colon 3.25% | KM12 colon 9.06% | MDA-MB-468 breast -40.4%
inactive: SW-620 colon 12% | HCC-2998 colon 22.1%

O=C(CSc1nnc(-c2ccc(-c3nc4ccc(Cl)cc4[nH]3)cc2)o1)Nc1ccc(Br)cc1
inactive: T-47D breast 41.4% | MDA-MB-435 melanoma 28.6% | SW-620 colon 17.9% | MCF7 breast 20.4% | HCC-2998 colon 76.9% | KM12 colon 18.9% | MDA-MB-468 breast 50.8%
active: BT-549 breast -1.46% | HCT-116 colon 8.26%

Reference: PubChem BioAssay (NCI)
